In PubChem BioAssay AID1159580 (chemical genetic matrix, 2015):
Where “and” joins values, the source holds several entries; their conditions need not be identical. Identical values can stand only once. The whole screen tested about 5,500 compounds, of which about 2,000 (36%) were called active. Not shown: some 18% with an inconclusive outcome. Cut-off read from the data, not from the text of the source: active = normalized growth mostly below about 0.91 (no sharp cut-off); inconclusive = no clear call, values can overlap the other calls; inactive = mostly above about 0.92. Some of the results follow.

Test: chemical genetic growth profiling, strain panel (AID 1159580);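 note: tested at 20 µM; growth read once vehicle control cultures reached saturation at 30 °C; 1 = growth at the plate median or of vehicle wells; lower values mean less growth of the strain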
Settings: S. cerevisiae deletion strains, growth OD

Measured: normalized growth

CC(=O)Oc1ccc2c(c1C(C)C)CCC1C(C)(C)CCC[C@]21C (stereo not given in full)
inactive: locus YAL013W, strain DEP1, hits give low values 1.02 | locus YAL021C, strain ccr4, hits give low values 0.996 | locus YAL026C, strain drs2, hits give low values 1.03 | locus YAL030W, strain snc1, hits give low values 1.01 | locus YBL061C, strain skt5, hits give low values 1.03 | locus YBR009C, strain hhf1, hits give low values 1.02 | locus YBR021W, strain FUR4, hits give low values 1.01 | locus YBR023C, strain chs3, hits give low values 1.03 | locus YBR171W, strain sec66, hits give low values 1.03 | locus YBR229C, strain ROT2, hits give low values 1.02 | locus YBR231C, strain swc5, hits give low values 1.03 | locus YBR279W, strain paf1, hits give low values 1.02 | locus YCL011C, strain gbp2, hits give low values 1.02 | locus YCL016C, strain dcc1, hits give low values 1.02 | locus YCL029C, strain bik1, hits give low values 0.997 | locus YCL061C, strain MRC1, hits give low values 1.01 | locus YCL069W, strain vba3, hits give low values 1.01 | locus YCR088W, strain abp1, hits give low values 1.02 | locus YDL005C, strain med2, hits give low values 1.02 | locus YDL035C, strain GPR1, hits give low values 1.03 | locus YDL040C, strain nat1, hits give low values 1 | locus YDL074C, strain BRE1, hits give low values 1.05 | locus YDL101C, strain DUN1, hits give low values 1.03 | locus YDL134C, strain PPH21, hits give low values 1.02 | locus YDL185W, strain tfp1, hits give low values 1 | locus YDL192W, strain arf1, hits give low values 1.01 | locus YDR001C, strain nth1, hits give low values 1.02 | locus YDR069C, strain doa4, hits give low values 1.02 | locus YDR101C, strain arx1, hits give low values 0.995 | locus YDR137W, strain rgp1, hits give low values 1.01 | locus YDR150W, strain NUM1, hits give low values 0.995 | locus YDR159W, strain sac3, hits give low values 1.06 | locus YDR162C, strain NBP2, hits give low values 1.02 | locus YDR195W, strain ref2 1.01 | locus YDR297W, strain sur2, hits give low values 1.01 | locus YDR318W, strain mcm21, hits give low values 0.996 | locus YDR334W, strain swr1, hits give low values 1.02 | locus YDR335W, strain msn5, hits give low values 1.02 | locus YDR388W, hits give low values 0.994 | locus YDR392W, strain spt3, hits give low values 0.997 | locus YDR502C, strain sam2, hits give low values 1.01 | locus YEL003W, strain gim4, hits give low values 1.02 | locus YEL037C, strain rad23, hits give low values 1.01 | locus YEL061C, strain CIN8 (second series), hits give low values 1.02 | locus YEL061C, strain CIN8, hits give low values 1.01 | locus YER015W, strain faa2, hits give low values 1.02 | locus YER016W, strain bim1, hits give low values 1.02 | locus YER110C, hits give low values 0.998 | locus YER111C, strain swi4, hits give low values 1.01 | locus YER155C, strain BEM2 (second series), hits give low values 1.04 | locus YER155C, strain BEM2, hits give low values 1.01 | locus YER167W, strain BCK2, hits give low values 1.01 | locus YFR010W, strain ubp6, hits give low values 1.04 | locus YGL078C, strain dbp3, hits give low values 1.01 | locus YGL086W, strain mad1, hits give low values 0.99 | locus YGL167C, strain pmr1, hits give low values 1.02 | locus YGL173C, strain kem1, hits give low values 1.02 | locus YGL227W, strain vid30, hits give low values 1.02 | locus YGL240W, strain doc1, hits give low values 1.02 | locus YGL248W, strain PDE1, hits give low values 1.02 | locus YGL253W, strain hxk2, hits give low values 1.03 | locus YGR135W, strain pre9, hits give low values 0.99 | locus YGR252W, strain gcn5, hits give low values 1.02 | locus YHR013C, strain ard1, hits give low values 1.04 | locus YHR027C, strain rpn1, hits give low values 1.02 | locus YHR030C, strain SLT2, hits give low values 0.969 | locus YHR079C, strain IRE1 (second series), hits give low values 0.985 | locus YHR079C, strain IRE1, hits give low values 0.973 | locus YHR094C, strain hxt1, hits give low values 1 | locus YHR129C, strain ARP1, hits give low values 1.01 | locus YHR142W, strain chs7, hits give low values 1.05 | locus YHR200W, strain rpn10, hits give low values 1 | locus YIL066C, strain RNR3, hits give low values 1.03 | locus YIL073C, strain SPO22, hits give low values 1.04 | locus YIL125W, strain kgd1, hits give low values 1 | locus YIR030C, strain dcg1, hits give low values 1 | locus YJL092W, strain hpr5, hits give low values 1.02 | locus YJL095W, strain BCK1 (second series), hits give low values 1.04 | locus YJL095W, strain BCK1, hits give low values 1.04 and 0.976 | locus YJL115W, strain asf1, hits give low values 1.04 | locus YJL129C, strain trk1, hits give low values 0.995 | locus YJL134W, strain LCB3, hits give low values 1.01 | locus YJL154C, strain vps35, hits give low values 1.01 | locus YJL164C, strain tpk1, hits give low values 1 | locus YJL166W, strain qcr8, hits give low values 1.03 | locus YJL168C, strain set2, hits give low values 0.996 | locus YJL187C, strain SWE1 (second series), hits give low values 1.02 | locus YJL187C, strain SWE1, hits give low values 1.01 | locus YJR043C, strain POL32, hits give low values 1.03 | locus YJR066W, strain TOR1, hits give low values 0.918 | locus YKL009W, strain mrt4, hits give low values 1.01 | locus YKL068W, hits give low values 0.997 | locus YKL085W, strain MDH1 (second series), hits give low values 1.01 | locus YKL085W, strain MDH1, hits give low values 1.01 | locus YKL160W, strain elf1, hits give low values 1.01 | locus YKR001C, strain vps1, hits give low values 1.01 | locus YKR026C, strain gcn3, hits give low values 1.03 | locus YKR091W, strain srl3, hits give low values 1.01 | locus YLL001W, strain dnm1, hits give low values 1 | locus YLL026W, hits give low values 1.02 | locus YLL041C, strain sdh2, hits give low values 1.02 | locus YLR027C, strain aat2, hits give low values 1.02 | locus YLR039C, strain RIC1, hits give low values 1.02 | locus YLR058C, strain SHM2, hits give low values 1.02 | locus YLR102C, strain apc9, hits give low values 0.999 | locus YLR113W, strain HOG1, hits give low values 1 | locus YLR221C, strain rsa3, hits give low values 1.02 | locus YLR258W, strain gsy2, hits give low values 1.01 | locus YLR262C, strain YPT6 (second series), hits give low values 1.01 | locus YLR262C, strain YPT6, hits give low values 1.06 | locus YLR268W, strain sec22, hits give low values 1 | locus YLR320W, strain mms22, hits give low values 1.04 | locus YLR330W, strain CHS5, hits give low values 1.01 | locus YLR342W, strain FKS1 (second series), hits give low values 1.01 | locus YLR342W, strain FKS1, hits give low values 1.02 | locus YLR357W, strain rsc2, hits give low values 1.04 | locus YLR370C, strain arc18, hits give low values 1.02 | locus YLR371W, strain rom2, hits give low values 0.99 | locus YLR384C, strain iki3, hits give low values 1.03 | locus YLR418C, strain cdc73, hits give low values 1 | locus YML016C, strain PPZ1, hits give low values 1.02 | locus YML032C, strain rad52, hits give low values 1.01 | locus YML120C, strain ndi1, hits give low values 1.01 | locus YML124C, strain tub3, hits give low values 1 | locus YMR058W, strain fet3, hits give low values 1.03 | locus YMR078C, strain ctf18, hits give low values 1 | locus YMR125W, strain sto1, hits give low values 1.03 | locus YMR129W, hits give low values 1.03 | locus YMR205C, strain PFK2, hits give low values 0.995 | locus YMR223W, strain ubp8, hits give low values 1.01 | locus YMR231W, strain pep5, hits give low values 1.01 | locus YMR263W, strain SAP30, hits give low values 1.02 | locus YMR307W, strain GAS1, hits give low values 1.02 | locus YNL067W, strain RPL9B, hits give low values 1.01 | locus YNL071W, strain lat1, hits give low values 1.01 | locus YNL128W, strain TEP1, hits give low values 1.02 | locus YNL153C, strain GIM3, hits give low values 1.02 | locus YNL183C, strain NPR1, hits give low values 0.928 | locus YNL209W, strain ssb2, hits give low values 1.02 | locus YNL233W, strain BNI4, hits give low values 1.02 | locus YNL248C, strain rpa49, hits give low values 1.02 | locus YNL250W, strain rad50, hits give low values 0.992 | locus YNL271C, strain bni1, hits give low values 0.996 | locus YNL298W, strain CLA4, hits give low values 1.01 | locus YNL307C, strain MCK1, hits give low values 1 | locus YNL322C, strain KRE1 (second series), hits give low values 1.01 | locus YNR049C, strain mso1, hits give low values 1.04 | locus YNR052C, strain pop2, hits give low values 0.995 | locus YOL012C, strain htz1 1.05 | locus YOL147C, strain pex11, hits give low values 0.999 | locus YOR001W, strain rrp6, hits give low values 1.02 | locus YOR061W, strain CKA2, hits give low values 1.02 | locus YOR069W, strain VPS5, hits give low values 1.01 | locus YOR070C, strain gyp1, hits give low values 1.02 | locus YOR080W, strain dia2, hits give low values 1.02 | locus YOR083W, strain WHI5, hits give low values 1.01 | locus YOR106W, strain vam3, hits give low values 1.02 | locus YOR136W, strain idh2, hits give low values 0.99 | locus YOR144C, strain elg1, hits give low values 0.996 | locus YOR184W, strain ser1, hits give low values 0.996 | locus YOR231W, strain MKK1, hits give low values 0.97 | locus YOR265W, strain rbl2, hits give low values 1.04 | locus YOR270C, strain vph1, hits give low values 1.01 | locus YOR290C, strain snf2, hits give low values 1 | locus YOR316C, strain cot1, hits give low values 0.998 | locus YPL051W, strain arl3, hits give low values 1.02 | locus YPL078C, strain atp4, hits give low values 1 | locus YPL106C, strain sse1, hits give low values 1.02 | locus YPL240C, strain hsp82, hits give low values 1.02 | locus YPL256C, strain CLN2, hits give low values 0.966 | locus YPR119W, strain clb2, hits give low values 0.992 | locus YPR141C, strain kar3, hits give low values 1 | locus YPR163C, strain tif3, hits give low values 0.996 | locus YPR167C, strain met16, hits give low values 0.995 | strain wtn01, hits give low values 1
